Bioassay records as filed in PubChem.
BJeLR lethal: kills HRASV12-expressing BJeLR cells; BJeLR (HRASV12) viability, CellTiter-Glo ATP luminescence, 48 h; inhibition, % (no concentration beside the values); actives 0.17% (n = 300,000); AID 1554; in the data active means inhibition above about 50%
ugtP null kill: kills S. aureus RN4220 lacking UgtP; S. aureus RN4220 ugtP deletion, OD600 growth, 16 h; growth inhibition, % (no concentration beside the values); actives 0.54% (n = 330,000); AID 1259309; in the data active means growth inhibition above about 68%;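 further: plate controls were untreated wells for no effect and antibiotic for full effect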
CCHF vOTU inh: CCHFV vOTU protease inhibition. Pep-AMC fluorescence. inhibition, % at 11.5 µM. actives 0.55% (n = 370,000); in the data active means inhibition above about 30%; further: 0% = vehicle wells with enzyme and 100% = no enzyme wells
RN4220 kill: S. aureus RN4220 growth inhibition; AID 1259311; OD600, 16 h; inhibition, % (no concentration beside the values); actives 0.33% (n = 330,000); in the data active means inhibition above about 85%;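 further: plate controls were untreated cells for no effect and reference antibiotic for full effect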
PfHsp40 yeast: compounds rescuing yeast from Plasmodium falciparum HSP40 toxicity. S. cerevisiae expressing PfHsp40, growth rescue, ATP luminescence. growth rescue, % at 12.5 µM. actives 0.68% (n = 340,000); in the data active means growth rescue above about 28%, passing the limit was not always enough;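 further: yeast W303a lacking pdr1 and pdr3 grown in galactose medium; growth measured after three days at 30 °C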
* marks the source's active call; other numbers are inactive results; nt = no result given; ! = not active in a repeat. This is a sample that favours compounds with a hit; in the whole collection about 1.6% have one here.

SMILES	BJeLR lethal	ugtP null kill	CCHF vOTU inh	RN4220 kill	PfHsp40 yeast
CC(Cc1cccs1)NC(=O)Nc1ccc(Cl)c(Cl)c1 (stereo not drawn)	3	-21	8	18	131*
COc1cc(/C=N/NC(=O)c2ccncc2)c([N+](=O)[O-])cc1OC	-24	nt	9	nt	0
CC(C)(C)c1ccc(C(=O)Nc2ccc(C(=O)NCc3cccnc3)cc2)cc1	82*	-3	3	2	2
COc1ccc(-c2cc3nc(C)n(N)c(=O)c3s2)cc1	99*	2	-99	3	-7
Cc1nc2ccccn2c1C(=O)NN=Cc1ccc(F)cc1	nt	9	nt	2	nt
CCOc1cc([N+](=O)[O-])cc(/C=N/NC(=O)c2c(-c3ccccc3)noc2C)c1O	3	nt	nt	nt	261*
CC(C)N(Cc1ccccc1)C(=O)CN1c2cccc3cccc(c23)S1(=O)=O	nt	4	0	4	70*
O=C1CCCCCCCCCCC(=NO)CCCO1	nt	-9	nt	3	nt
CC1C/C(=C/c2ccncc2)C(=O)/C(=C/c2ccncc2)C1 (stereo not drawn)	54*	-3	-12	8	51*
NC1=NC[C@@H](CC2CCCCC2)N1CCc1cc(C(F)(F)F)cc(C(F)(F)F)c1	nt	100*	nt	100*	-2
COc1ccccc1-c1nnc(NC(=O)c2ccc(S(=O)(=O)N(C)Cc3ccccc3)cc2)o1	nt	99*	nt	110*	nt
COC(=O)c1cc2c(cc1[N+](=O)[O-])OCO2	-3	4	-4	8	-2
Cc1ccc(O)c(N=Cc2cc(Cc3ccccc3)cc([N+](=O)[O-])c2O)c1	-1	-7	23	10	124*
COc1cccc(C(C)=C2SC(=S)NC2=O)c1	nt	nt	25	nt	83*
Nc1c2ccccc2nc2ccccc12	89*!	3	-103	1	2
CC(=NNC(=O)Cn1c(-c2ccccn2)nc2ccccc21)c1cccc(O)c1	nt	8	nt	5	nt
CCC(CC)C(=O)Oc1c(Sc2ccccc2[N+](=O)[O-])c(C)nn1C(C)(C)C	-1	96*	9	-7	1
COc1ccc2c(c1)C(C)=CC(C)(C)N2S(=O)(=O)c1ccc(NC(C)=O)cc1	47	nt	0	nt	1
CCOC(=O)c1cnc(-n2nc(C)cc2C)nc1Nc1ccc(OC)cc1	-3	-8	-7	3	3
Cc1ccc(-n2[nH]c(C)c(C=Nc3ccccn3)c2=O)cc1	nt	2	nt	1	nt
CCN1/C(=C/c2ccc3cc(C)ccc3[n+]2CC)Sc2cc(C)c(C)cc21	nt	100*	17	100*	11
c1ccc(C2=Nc3ccccc3OC2)cc1	8	9	12	7	50*
Nc1ccc2c(c1)Cc1cc(Cl)c(Cl)cc1-2	nt	-7	0	-9	-1
O=C(NN=Cc1ccccn1)c1ccc(Cl)cc1	nt	-1	nt	6	nt
COc1ccc(C(=O)N/N=C(\c2ccccc2)c2ccccn2)cc1	24	nt	1	nt	86*
SMILES	BJeLR lethal	ugtP null kill	CCHF vOTU inh	RN4220 kill	PfHsp40 yeast
O=S(=O)(c1ccccc1)N1CCN(c2cccc(Cl)c2)CC1	5	38	14	10	4
COC(=O)C1C(O)C(C)C(O)C(C)C=CC=C(C)C(=O)Nc2c(C)c(OC(C)=O)c3c(c2O)C(=O)C(C)=C2OCOC(=C23)C(C)=CC(C)(O)C(O)C(C)C1O (stereo not drawn)	nt	100*	nt	99*	nt
Cc1ccc(C2C(=C(O)c3ccc(Br)cc3)C(=O)C(=O)N2Cc2ccco2)o1 (stereo not drawn)	nt	-12	nt	10	nt
O=C(Oc1ccccc1)c1cc2ccccc2o1	-2	101*	1	2	-1
COc1cc(C=NNc2nc(Nc3ccccc3)nc(N3CCCCC3)n2)ccc1OCC(=O)O	nt	2	nt	12	nt
O=S1(=O)CCOC2Cc3ccccc3C2N1Cc1cccc(Cl)c1 (stereo not drawn)	nt	16	nt	13	nt
O=C1CCCc2c1cc(-c1ccccc1)n2-c1ccc(O)cc1	-3	4	0	-1	-2
CCN(CC)CCNC1=NCCn2c1cc1cc(OC)ccc12	5	10	-8	9	0
COc1ccc(NC(=O)/C(Cl)=C(/Cl)S(=O)(=O)Cc2ccc(C)cc2)cn1	0	98*	nt	37	343*
COc1ccccc1N1CCN(C(=O)C2CC2)CC1	-4	9	-9	4	nt
Cc1c(C(=O)NCCSCc2cccc(C(F)(F)F)c2)cnn1-c1ccc(Cl)cc1	5	-9	8	-3	315*
COc1ccc(-c2oc3ccccc3c2C#Cc2cncn2C)cc1	nt	nt	4	nt	336*
O=S1(=O)Nc2c(ccc3cccnc23)-c2ccccc21	2	98*	nt	98*	19
CC(=NNC(=S)N1CCN(C2CCCCCC2)CC1)c1ccccn1	nt	nt	4	nt	81*
CC(NS(=O)(=O)OCC(Cl)(Cl)Cl)C1CC1c1ccccc1 (stereo not drawn)	nt	6	nt	8	nt
COc1ccc(N(C(=O)c2ccncc2)S(=O)(=O)c2ccccc2)cc1	1	5	-5	5	340*
CC1CCCCCCCCC(=O)OCCN(C(=O)OC(C)(C)C)C(C)CCCCCCCCC(=O)OCCN1C(=O)OC(C)(C)C (stereo not drawn)	nt	-5	nt	2	nt
O=C(O)c1cccc(NC(=S)N/N=C/c2ccccc2OCc2cccc(Br)c2)c1	5	nt	11	nt	2
O=C1NCC(Cc2cccc3ccccc23)N(CC2(c3ccccc3)CC2)C1=O (stereo not drawn)	nt	9	nt	10	nt
CCCCn1c(O)c(C(=O)/C=C/c2ccc3c(c2)OCO3)c(=O)[nH]c1=O	4	nt	-10	nt	0
O=c1oc2ccccc2c(O)c1/C=N/c1ncccn1	-7	nt	18	nt	0
O=C(Oc1c(Cl)cc(Cl)c2cccnc12)c1cccs1	1	66	8	72	341*
O=C(Nc1ccccc1C(=O)Nc1nncs1)c1ccccc1	2	26	1	34	-1
O=C(NCCC(=O)N1CCCCCCC1)c1ccc(Br)cc1	nt	3	9	-2	70*
C=C(C)COc1ccc(-c2[nH]ncc2-c2ccc(OC)c(OC)c2)c(O)c1	48	nt	9	nt	1
CC(=O)NC(=Cc1ccccc1)c1ccccc1	nt	5	nt	5	nt
COc1ccc(NC(=O)ON=Cc2ccc(N(C)C)cc2)cc1	nt	-1	nt	-5	nt
